Where a name gives a salt, the structure may show the parent alone.
Legend:
Assay in all cases: lowest phenotypically active concentration; higher = less potent
Conditions in all cases: treatment time: 24 h
[1] = test system: A549-CANX-COX4
Outline: (§1)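 The reporter lines, fifteen in total and built by gene editing in A549, HepG2 and WPMY1 cells, used BFP for segmentation alongside GFP and RFP/FusionRed markers. Each was treated at 0.3, 1, 3 or 9 µM for 24 h in four wells and then imaged live, with live-cell features normalised to solvent control wells. Deviation meant ≥3 of 4 wells beyond the 95th percentile of control Euclidean distances; reproducibility meant a median replicate Pearson correlation above the 95th percentile of non-replicates. Only conditions meeting both were scored as phenotypically active.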

[2] = test system: A549-TP53BP1-CLTA
Outline: as §1

[3] = test system: HepG2-ACTB-RAB5A
Outline: as §1

[4] = test system: HepG2-CANX-COX4
Outline: as §1

[5] = test system: HepG2-GM130-SQSTM1
Outline: as §1

[6] = test system: HepG2-TP53BP1-CLTA
Outline: as §1

[7] = test system: HepG2-TUBA1B-RELA
Outline: as §1

[8] = test system: WPMY1-GM130-SQSTM1
Outline: as §1

[9] = test system: WPMY1-TP53BP1-CLTA
Outline: as §1

[10] = test system: WPMY1-TUBA1B-RELA
Outline: as §1

| SMILES | lowest phenotypically active concentration [1] [µM] | lowest phenotypically active concentration [2] [µM] | lowest phenotypically active concentration [3] [µM] | lowest phenotypically active concentration [4] [µM] | lowest phenotypically active concentration [5] [µM] | lowest phenotypically active concentration [6] [µM] | lowest phenotypically active concentration [7] [µM] | lowest phenotypically active concentration [8] [µM] | lowest phenotypically active concentration [9] [µM] | lowest phenotypically active concentration [10] [µM] |
| --- | --- | --- | --- | --- | --- | --- | --- | --- | --- | --- |
| CN1CCN([C@H]2CC[C@H](n3cc(-c4ccc(Oc5ccccc5)cc4)c4c(N)ncnc43)CC2)CC1 | 1 | ≤ 0.3 | ≤ 0.3 | 1 | ≤ 0.3 | 1 | ≤ 0.3 | ≤ 0.3 | 1 | ≤ 0.3 |
| O=C1NC(=O)[C@@H](c2cn3c4c(cccc24)CCC3)[C@@H]1c1c[nH]c2ccccc12 [tivantinib] | 1 | 1 | 1 | 1 | 1 | 1 | 1 | 1 | 1 | 1 |
| N#CC[C@@H](C1CCCC1)n1cc(-c2ncnc3[nH]ccc23)cn1 [ruxolitinib-(S)] | 9 | 9 |  | 9 | 9 | 9 | 9 |  |  | 3 |
| CNC(=O)c1cc(Oc2ccc(NC(=O)Nc3ccc(Cl)c(C(F)(F)F)c3)cc2)ccn1 [sorafenib] | 9 | ≤ 0.3 | 9 | 3 | 3 | 9 | 3 | 1 |  | 9 |
| Nc1ncnc(Nc2ccc(OCc3ccccc3)c(Cl)c2)c1/C=N/OCCN1CCOCC1 | 9 | 1 | 9 |  | 9 | 9 | 9 |  |  |  |
| CC(C)(C)c1cc(NC(=O)Nc2ccc(-c3cn4c(n3)sc3cc(OCCN5CCOCC5)ccc34)cc2)no1 [quizartinib] | 3 | 3 | 9 |  | 3 |  | 3 | 9 | 9 | 3 |
| CCCCNNC(=O)c1ccc(Br)cc1 | 3 | 3 | 1 | 1 | 1 | 1 | 9 | 3 | 9 | 9 |
| CC(C)(C)c1nc(-c2cccc(NS(=O)(=O)c3c(F)cccc3F)c2F)c(-c2ccnc(N)n2)s1 [dabrafenib] | 1 | ≤ 0.3 | 3 | ≤ 0.3 | ≤ 0.3 | ≤ 0.3 | ≤ 0.3 |  |  | 1 |
| S=C(S)N1CCCC1 [Pyrrolidinedithiocarbamate ammonium] | 3 | 9 | 9 | 3 | 9 | 3 | 9 | 9 |  |  |
| O=C(O)[C@]1(Cc2cccc(Nc3nccs3)n2)CC[C@@H](Oc2cccc(Cl)c2F)CC1 | 1 | 1 | ≤ 0.3 | 1 | ≤ 0.3 | ≤ 0.3 | ≤ 0.3 |  | ≤ 0.3 | ≤ 0.3 |
| Cn1cnc2c(F)c(Nc3ccc(Br)cc3Cl)c(C(=O)NOCCO)cc21 [selumetinib] | 1 | ≤ 0.3 | ≤ 0.3 | ≤ 0.3 | ≤ 0.3 | ≤ 0.3 | 1 | 3 | 3 |  |
| O=C(NOC[C@H](O)CO)c1ccc(F)c(F)c1Nc1ccc(I)cc1F | 1 | ≤ 0.3 | ≤ 0.3 | ≤ 0.3 | ≤ 0.3 | ≤ 0.3 | ≤ 0.3 | 3 | 1 |  |
| Cc1ncc(-c2ccnc(Nc3ccc(S(C)(=O)=O)cc3)n2)n1C(C)C | ≤ 0.3 | ≤ 0.3 | ≤ 0.3 | ≤ 0.3 | ≤ 0.3 | ≤ 0.3 | ≤ 0.3 | ≤ 0.3 | ≤ 0.3 | ≤ 0.3 |
| COc1cc2nc(N3CCN(C(=O)C4COc5ccccc5O4)CC3)nc(N)c2cc1OC (stereo not drawn) [doxazosin] | 9 | 9 | 9 |  | 9 | 9 | 9 | ≤ 0.3 | 9 |  |
| CN(C)CCCN1c2ccccc2Sc2ccc(Cl)cc21 [chlorpromazine] | 9 | 9 |  | 9 | 9 | 9 | 9 |  | 9 | 9 |
| N=C(N)c1ccc(OCCCCCOc2ccc(C(=N)N)cc2)cc1 [pentamidine] | ≤ 0.3 | 3 | 9 | 9 |  | 9 | 9 | 9 |  |  |
| Cc1cc2c(F)c(Oc3ncnn4cc(OC[C@@H](C)O)c(C)c34)ccc2[nH]1 [brivanib] | 9 | 9 | 9 | 9 | 9 | 9 | 9 |  | 3 | 9 |
| CN1CCN(C(=O)CN[C@H]2C[C@@H]2c2ccc(OCc3ccccc3)cc2)CC1 [RN 1 dihydrochloride] | 9 | 9 | 9 |  | 3 | 9 | 3 | 9 | 9 | 9 |
| COc1cc2c(cc1O)CC[C@@H]1[C@@H]2CC[C@]2(C)[C@@H](O)CC[C@@H]12 [2-methoxyestradiol] | 1 | 1 | 3 | 1 | 3 | 3 | 3 |  | 1 | 1 |
